Several values for one entry are separate records, joined by “and”; a condition that tells them apart may be missing. Identical values can stand only once. Activity calls are given as the source filed them. Rule for the calls: active = hit-call score of the fitted dose curve at least 0.9, where 1 is the maximum; inactive = score below 0.9.
The compounds below were run on E-selectin (Homo sapiens) (UniProt P16581) (assay: BSK_3C_Eselectin: BioMAP Diversity Plus: 3C Assay for Eselectin Biomarker Activity (AID 2283015;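 for outcome: cell surface E-selectin protein quantified by ELISA 24 h after dosing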)). Details: primary human endothelial cells (HUVEC); actives raise or lower the signal.
Chain of E-selectin (Homo sapiens) (P16581 whole entry, looked up): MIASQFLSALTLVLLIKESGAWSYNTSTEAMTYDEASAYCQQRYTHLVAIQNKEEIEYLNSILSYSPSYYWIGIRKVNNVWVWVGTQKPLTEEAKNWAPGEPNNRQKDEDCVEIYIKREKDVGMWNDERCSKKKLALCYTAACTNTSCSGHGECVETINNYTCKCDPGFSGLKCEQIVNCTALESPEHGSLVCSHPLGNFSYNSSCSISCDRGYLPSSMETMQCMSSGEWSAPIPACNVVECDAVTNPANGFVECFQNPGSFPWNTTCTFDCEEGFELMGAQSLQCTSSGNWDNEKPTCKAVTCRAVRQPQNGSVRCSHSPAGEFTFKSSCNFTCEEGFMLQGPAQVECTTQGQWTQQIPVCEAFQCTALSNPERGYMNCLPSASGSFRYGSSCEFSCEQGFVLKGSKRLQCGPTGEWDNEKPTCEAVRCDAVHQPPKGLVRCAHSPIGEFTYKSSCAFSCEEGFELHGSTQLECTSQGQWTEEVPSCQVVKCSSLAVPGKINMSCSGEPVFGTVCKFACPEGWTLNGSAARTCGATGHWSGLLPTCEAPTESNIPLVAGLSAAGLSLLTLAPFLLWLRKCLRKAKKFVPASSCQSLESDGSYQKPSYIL
Method in brief: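 Endpoint derived by bidirectional fitting against DMSO vehicle; signal is ELISA-detected E-selectin from primary HUVEC at 24 h post-dosing, with parallel SRB staining (0.1% SRB, 560 nm) flagging cytotoxicity.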

SMILES	outcome	AC50
CCOC(=O)CC(=O)C(F)(F)C(F)(F)F	inactive	–
CCN(CC)c1ccc(C=O)c(O)c1	inactive	–
FC(F)(F)C(F)(F)C(F)(F)CC1CO1 (configuration not stated)	inactive	–
OCC(O)CC(F)(F)C(F)(F)C(F)(F)C(F)(F)F (configuration not stated)	inactive	–
OC(O)C(F)(F)C(F)(F)F	inactive	–
NC(O)(C(F)(F)F)C(F)(F)F	inactive	–
FC(F)(F)C(F)(F)C(F)(F)C(F)(F)C(F)(F)C(F)(F)CC[Si](Cl)(Cl)Cl	inactive	–
O=C=NCc1cccc(CN=C=O)c1	inactive	–
Cc1cc(O)c(C(C)(C)C)cc1C(C)(C)C	–	3.91 µM (active)
NC(=O)C(F)(F)C(F)(F)C(F)(F)F	inactive	–
C=CC(=O)OCC(F)(F)C(F)(F)C(F)(F)COC(=O)C=C	–	19.4 µM (active) and 32.1 µM (active)
Cc1ccc(S(=O)(=O)C(I)I)cc1	–	3.08 µM (active)
COC(F)(C(F)F)C(F)(F)F (configuration not stated)	inactive	–
CC1=CC2C3C=CC(C3)C2C1C (configuration not stated)	inactive	–
O=S(=O)(O)CCC(F)(F)C(F)(F)C(F)(F)C(F)(F)F	inactive	–
O=S(=O)(OCC(F)(F)F)C(F)(F)C(F)(F)C(F)(F)C(F)(F)F	inactive	–
O=C(O)C(F)(F)C(F)(F)C(F)(F)C(=O)O	inactive	–
OCC(F)(F)C(F)(F)C(F)(F)C(F)(F)C(F)(F)C(F)(F)CO	inactive	–
O=C=Nc1cccc2c(N=C=O)cccc12	inactive	–
CC(C)(C)c1cc(CCC(=O)NCCCCCCNC(=O)CCc2cc(C(C)(C)C)c(O)c(C(C)(C)C)c2)cc(C(C)(C)C)c1O	inactive	–
CCN(CC)c1ccc2c(c1)Oc1cc(N(CC)CC)ccc1C21OC(=O)c2ccccc21	inactive	–
O=C(F)C1(F)C(F)(F)C(F)(F)C(F)(F)C(F)(F)C1(F)F	inactive	–
Cc1cnccn1	inactive	–
Nc1cc([N+](=O)[O-])cc(Cl)c1O	inactive	–
OCCCC(F)(F)C(F)(F)C(F)(F)C(F)(F)C(F)(F)C(F)(F)C(F)(F)C(F)(F)F	–	27.4 µM (active) and 50.6 µM (active)
O=C(O)C(F)(F)C(F)(F)C(F)(F)OC(F)(F)F	inactive	–
CCN=C1C=CC(=C(c2ccc(N(CC)CC)cc2)c2ccc(N(CC)CC)cc2)c2ccccc21	–	3.62 µM (active) and 2.78 µM (active)
O=C(O)CCC(F)(F)C(F)(F)C(F)(F)F	inactive	–
CCN(CC)c1ccc(C=O)cc1	inactive	–

These compounds were tested on Interleukin-1 alpha (IL1a), IL1A (gene 3552) (assay: BSK_BE3C_IL1a: BioMAP Diversity Plus: BE3C Assay for Interleukin-1 alpha (IL1a) Biomarker Activity (AID 2283016)). Details: primary human bronchial epithelial cells; actives raise or lower the signal.
Method in brief: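 BE3C primary human bronchial epithelium; cpd 24 h; IL-1a by ELISA; bidirectional fit vs DMSO; parallel SRB (0.1% SRB, 10% TCA fix, 560 nm) for cytotoxicity.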

SMILES	outcome	AC50
CCOC(=O)CC(=O)C(F)(F)C(F)(F)F	inactive	–
CCN(CC)c1ccc(C=O)c(O)c1	inactive	–
FC(F)(F)C(F)(F)C(F)(F)CC1CO1 (configuration not stated)	inactive	–
OCC(O)CC(F)(F)C(F)(F)C(F)(F)C(F)(F)F (configuration not stated)	inactive	–
OC(O)C(F)(F)C(F)(F)F	inactive	–
NC(O)(C(F)(F)F)C(F)(F)F	inactive	–
FC(F)(F)C(F)(F)C(F)(F)C(F)(F)C(F)(F)C(F)(F)CC[Si](Cl)(Cl)Cl	inactive	–
O=C=NCc1cccc(CN=C=O)c1	inactive	–
Cc1cc(O)c(C(C)(C)C)cc1C(C)(C)C	–	4.77 µM (active)
NC(=O)C(F)(F)C(F)(F)C(F)(F)F	inactive	–
C=CC(=O)OCC(F)(F)C(F)(F)C(F)(F)COC(=O)C=C	–	23.2 µM (active) and 17.5 µM (active)
Cc1ccc(S(=O)(=O)C(I)I)cc1	–	5.63 µM (active)
COC(F)(C(F)F)C(F)(F)F (configuration not stated)	inactive	–
CC1=CC2C3C=CC(C3)C2C1C (configuration not stated)	inactive	–
O=S(=O)(O)CCC(F)(F)C(F)(F)C(F)(F)C(F)(F)F	inactive	–
O=S(=O)(OCC(F)(F)F)C(F)(F)C(F)(F)C(F)(F)C(F)(F)F	inactive	–
O=C(O)C(F)(F)C(F)(F)C(F)(F)C(=O)O	inactive	–
OCC(F)(F)C(F)(F)C(F)(F)C(F)(F)C(F)(F)C(F)(F)CO	inactive	–
O=C=Nc1cccc2c(N=C=O)cccc12	inactive	–
CC(C)(C)c1cc(CCC(=O)NCCCCCCNC(=O)CCc2cc(C(C)(C)C)c(O)c(C(C)(C)C)c2)cc(C(C)(C)C)c1O	inactive	–
CCN(CC)c1ccc2c(c1)Oc1cc(N(CC)CC)ccc1C21OC(=O)c2ccccc21	inactive	–
O=C(F)C1(F)C(F)(F)C(F)(F)C(F)(F)C(F)(F)C1(F)F	inactive	–
Cc1cnccn1	inactive	–
Nc1cc([N+](=O)[O-])cc(Cl)c1O	inactive	–
OCCCC(F)(F)C(F)(F)C(F)(F)C(F)(F)C(F)(F)C(F)(F)C(F)(F)C(F)(F)F	–	46.9 µM (active) and 39.5 µM (active)
O=C(O)C(F)(F)C(F)(F)C(F)(F)OC(F)(F)F	inactive	–
CCN=C1C=CC(=C(c2ccc(N(CC)CC)cc2)c2ccc(N(CC)CC)cc2)c2ccccc21	–	1.99 µM (active) and 1.72 µM (active)
O=C(O)CCC(F)(F)C(F)(F)C(F)(F)F	inactive	–
CCN(CC)c1ccc(C=O)cc1	inactive	–

What follows are compounds tested on Monocyte Chemoattractant Protein-1 (MCP1), CCL2 (gene 6347) (assay: BSK_3C_MCP1: BioMAP Diversity Plus: 3C Assay for Monocyte Chemoattractant Protein-1 (MCP1) Biomarker Activity (AID 2283017)). Details: primary human endothelial cells (HUVEC); actives raise or lower the signal.
Method in brief: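 Using human vascular primary endothelium, researchers measured MCP-1 by ELISA 24 h after treatment, with DMSO serving as negative control for bidirectional fitting.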

SMILES	outcome	AC50
CCOC(=O)CC(=O)C(F)(F)C(F)(F)F	inactive	–
CCN(CC)c1ccc(C=O)c(O)c1	inactive	–
FC(F)(F)C(F)(F)C(F)(F)CC1CO1 (configuration not stated)	inactive	–
OCC(O)CC(F)(F)C(F)(F)C(F)(F)C(F)(F)F (configuration not stated)	inactive	–
OC(O)C(F)(F)C(F)(F)F	inactive	–
NC(O)(C(F)(F)F)C(F)(F)F	inactive	–
FC(F)(F)C(F)(F)C(F)(F)C(F)(F)C(F)(F)C(F)(F)CC[Si](Cl)(Cl)Cl	inactive	–
O=C=NCc1cccc(CN=C=O)c1	inactive	–
Cc1cc(O)c(C(C)(C)C)cc1C(C)(C)C	–	4.59 µM (active)
NC(=O)C(F)(F)C(F)(F)C(F)(F)F	inactive	–
C=CC(=O)OCC(F)(F)C(F)(F)C(F)(F)COC(=O)C=C	–	39.6 µM (active) and 30 µM (active)
Cc1ccc(S(=O)(=O)C(I)I)cc1	–	2.58 µM (active)
COC(F)(C(F)F)C(F)(F)F (configuration not stated)	inactive	–
CC1=CC2C3C=CC(C3)C2C1C (configuration not stated)	inactive	–
O=S(=O)(O)CCC(F)(F)C(F)(F)C(F)(F)C(F)(F)F	inactive	–
O=S(=O)(OCC(F)(F)F)C(F)(F)C(F)(F)C(F)(F)C(F)(F)F	inactive	–
O=C(O)C(F)(F)C(F)(F)C(F)(F)C(=O)O	inactive	–
OCC(F)(F)C(F)(F)C(F)(F)C(F)(F)C(F)(F)C(F)(F)CO	inactive	–
O=C=Nc1cccc2c(N=C=O)cccc12	inactive	–
CC(C)(C)c1cc(CCC(=O)NCCCCCCNC(=O)CCc2cc(C(C)(C)C)c(O)c(C(C)(C)C)c2)cc(C(C)(C)C)c1O	inactive	–
CCN(CC)c1ccc2c(c1)Oc1cc(N(CC)CC)ccc1C21OC(=O)c2ccccc21	–	10 µM (active)
O=C(F)C1(F)C(F)(F)C(F)(F)C(F)(F)C(F)(F)C1(F)F	inactive	–
Cc1cnccn1	inactive	–
Nc1cc([N+](=O)[O-])cc(Cl)c1O	inactive	–
OCCCC(F)(F)C(F)(F)C(F)(F)C(F)(F)C(F)(F)C(F)(F)C(F)(F)C(F)(F)F	–	20.8 µM (active) and 31.7 µM (active)
O=C(O)C(F)(F)C(F)(F)C(F)(F)OC(F)(F)F	inactive	–
CCN=C1C=CC(=C(c2ccc(N(CC)CC)cc2)c2ccc(N(CC)CC)cc2)c2ccccc21	–	2.22 µM (active) and 2.19 µM (active)
O=C(O)CCC(F)(F)C(F)(F)C(F)(F)F	inactive	–
CCN(CC)c1ccc(C=O)cc1	inactive	–
